This is part of a sample that, as a whole, favours compounds with a hit. Of some 83,000 tested, about 20% had one in any assay.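 Method: cells in 96-well plates; compound added at one concentration; 48 h incubation; percent growth measured; values under 10 scored active.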 Values without a mark were called inactive. The source made the active and inactive calls.
Assays:
Assay in all cases: NCI-60 one-dose screen, 48 h (100 = growth as untreated, 0 = no growth, -100 = all killed)
Conditions in all cases: 10 µM unless noted
[1] = tested on: NCI-H23 lung
[2] = tested on: NCI-H226 lung
[3] = tested on: NCI-H322M lung
[4] = tested on: HOP-62 NSCLC
[5] = tested on: NCI-H460 lung
[6] = tested on: HOP-92 NSCLC
[7] = tested on: NCI-H522 lung
[8] = tested on: A549/ATCC NSCLC
[9] = tested on: 786-0 renal
[10] = tested on: COLO 205 colon

Structure (SMILES) | growth [1] | growth [2] | growth [3] | growth [4] | growth [5] | growth [6] | growth [7] | growth [8] | growth [9] | growth [10]
CC1(C)[C@H](O)[C@H](F)C[C@@]2(C)Oc3ccc(C(=O)Nc4ccc5c(c4)NC(=O)C54CCN(CCCCC#N)CC4)cc3C[C@H]12 | 55.4% | 69.9% | 91.9% | 12.8% | 21.3% | 41.7% | -4.72% (active) | 19.5% | 21.5% | -23.7% (active)
Nc1ncnc2n[nH]nc12 | 72.7% | 72.3% | 42.3% | 40% | 95.1% | 77.3% | 34% | 73.4% | 56.2% | 70.5%
COc1ccc(Nc2ccnc3cc(Cl)ccc23)cc1CN(CCCl)CCCl | -46.7% (active) | 22.9% | -34% (active) | -38.8% (active) | -18.2% (active) | -39% (active) | -47.6% (active) | 1.03% (active) | -53.3% (active) | -37.1% (active)
O=C1C=C(N2C3C4CCC(C4)C32)C(=O)C=C1c1ccccc1 (stereo not given) | 106% | 107% | 107% | 108% | 90.2% | 96.9% | 51% | 94.9% | 102% | 115%
ClCCN(CCCl)Cc1ccc(Nc2ccnc3cc(Cl)ccc23)cc1 | 36.6% | 70.2% | 79% | 31.3% | 2.98% (active) | -4.98% (active) | -34.7% (active) | 39.2% | 8.84% (active) | 50.6%
COc1ccc(C(O)(C(=O)O)c2ccc(OC)cc2)cc1 | 89.8% | 116% | 102% | 91% | 97.2% | 95.1% | 62% | 71.6% | 94.8% | 102%
C=CC[Se]C(=O)c1ccccc1OC(C)=O | -21.6% (active) | 28.1% | -17% (active) | -7.57% (active) | -13.4% (active) | 15.2% | 47.1% | 0.797% (active) | -7.14% (active) | 36%
C=CCCCN=C=S | 82% | 94.9% | 80.7% | 76.1% | 47.9% | 92% | 38% | 75.2% | 93.4% | 91.2%
COC(=O)[C@H](Cc1ccccc1)NC(=O)c1csc([C@@H](C[C@H](C(C)C)N(C)C(=O)[C@@H](NC(=O)[C@H]2CCCN2C)C2CC2)OC(C)=O)n1 | 35.9% | 58% | 50.3% | 34.9% | 4.53% (active) | 8.6% (active) | 0.953% (active) | 23.2% | 31.6% | -26.7% (active)
COC(=O)[C@@H](NC(=O)c1cn(CCC2CCCCC2)c2ccccc12)C(C)(C)C | 76.4% | 58.6% | 83.7% | 61.8% | 79.3% | 63.4% | 63.7% | 64.8% | 73.5% | 96.4%
CC1(C)N=C(N)N=C(N)N1c1ccc(CCC(=O)Nc2ccc(S(=O)(=O)F)cc2)c(Cl)c1 | 29.9% | 46.6% | 57.9% | 19.9% | 6.19% (active) | 33.7% | -0.414% (active) | -5.32% (active) | 20.6% | 45.3%
CN(C)CC(C(=O)Cc1ccccc1)c1ccccc1 (stereo not given) | 83.6% | 125% | 102% | 106% | 102% | 86.3% | -81.3% (active) | 97.5% | 9.78% (active) | 5.72% (active)
O=C1C2C(C(=O)[N]1[Hg][c]1cccs1)C1(Cl)C(Cl)=C(Cl)C2(Cl)C1(Cl)Cl (stereo not given) | -1.96% (active) | 97.1% | 78.3% | 10.5% | 52.7% | -51.4% (active) | -89.8% (active) | 80.4% | -90.2% (active) | -71.4% (active)
C=CCn1cc(C=C2C(=O)N(C)C(=O)N(C)C2=O)c2ccccc21 | 84.4% | -47.6% (active) | 87.8% | 97% | 56% | 91.2% | 105% | 107% | 101% | 116%
O=C(CC1(O)C(=O)N(Cc2ccccc2)c2ccc(Br)cc21)c1ccc(C(=O)NCC2CCC3(CC2)OOC2(CCCCC2)OO3)cc1 (stereo not given) | -74.3% (active) | -33% (active) | 73.9% | -55.6% (active) | -41% (active) | -74.1% (active) | 2.53% (active) | -61.1% (active) | -70.7% (active) | -49.5% (active)
CC12CCC=CC1CCC1C2CCC2(C)C(c3ccc(=O)oc3)CCC12O (stereo not given) | -64% (active) | -92.3% (active) | -22.5% (active) | -71.9% (active) | -69.3% (active) | -10.7% (active) | -27.9% (active) | -52.1% (active) | -51.1% (active) | -50.9% (active)
COc1cc2c(c(OC)c1OC)-c1ccc([O-])c(=O)cc1[C@@H](NC(C)=O)CC2.COc1cc2c(c(OC)c1OC)-c1ccc([O-])c(=O)cc1[C@@H](NC(C)=O)CC2.[Cu+2] | 27.1% | 37.8% | 57% | 27.4% | 5.2% (active) | 9.89% (active) | -24.5% (active) | 45.1% | 43% | 9.04% (active)
c1cnc2[nH]cc(-c3csc(-c4cn(CCCCN5CCOCC5)c5ccccc45)n3)c2c1 | 81.1% | 72.4% | 79% | 52.8% | 31.4% | 32% | 49.1% | 56.9% | 54% | -77.6% (active)
CN1CC(=O)N(O)C1(C)c1cccnc1 (stereo not given) | 104% | 94.7% | 98.7% | 95.6% | 105% | 116% | 95.2% | 101% | 99.5% | 111%
CC[C@H](C)[C@H](NC(=O)NC(C)(C)C)C(=O)N(C)[C@H](C[C@@H](OC(C)=O)c1nc(C(=O)N[C@@H](Cc2ccccc2)C[C@H](C)C(=O)OC)cs1)C(C)C | 24.1% | 16.3% | 44.4% | 12.4% | 1.65% (active) | 17.3% | 14.4% | 19.1% | -7.51% (active) | -53.8% (active)
COc1cc2c(cc1OCc1ccccc1)C(CC(C)C)=[N+](C)CC2 | 56.4% | 81.2% | 97.8% | 88.2% | 92.1% | 77.7% | 66.3% | 61% | 95.6% | 56.9%
OCCCCCNC1CCCCC1 | 97.3% | 98.9% | 99% | 111% | 109% | 96.1% | 67.8% | 107% | 99.5% | 112%
O=C1Nc2ccccc2C2c3cccn3-c3ccccc3CN12 (stereo not given) | 70.6% | 78.2% | 91.5% | 34.5% | 43.7% | 29.7% | -7.83% (active) | 34.4% | 66.3% | 39.5%
CC(=O)O[C@H]1CC[C@H]2[C@@H]3CC=C4c5nc(-c6ccccc6)sc5CC[C@]4(C)[C@H]3CC[C@]12C | 71.7% | 95.5% | 91.4% | 72.1% | 39.4% | 102% | 43.8% | 57.9% | 66.3% | 7.45% (active)
COC(=O)CC[C@H](Cc1ccccc1)NC(=O)c1csc([C@@H](C[C@H](C(C)C)N(C)C(=O)[C@@H](NC(=O)[C@H]2CCCCN2C)C(C)C)OC(C)=O)n1 | 51% | 83% | 51% | 52.7% | 21.7% | -1.54% (active) | 9.28% (active) | 40.4% | 34.8% | -49.7% (active)
O=C(CCl)c1ccc([N+](=O)[O-])o1 | 5.38% (active) | 42.9% | 98.4% | 86.4% | 76.3% | -56% (active) | -56.7% (active) | 106% | -28.7% (active) | -86% (active)
O=P(N1CC1)(N1CC1)N1CCc2ccccc21 | 103% | 105% | 108% | 105% | 63.3% | 115% | 109% | 101% | 106% | 117%
